# Test results from article PMC11006913.
# Changes are numbered by the printed parent chain.
# How the values were obtained:
# Experiment in all cases: PBM; 200 nM protein, PBS
# Conditions in all cases: dsDNA, one strand shown
# [1] = target: CRX (Homo sapiens, UniProt O43186 26-111)
# [2] = target: HOXC9 (Homo sapiens, UniProt P31274 178-260, K195R)
# [3] = target: T1, NKX2-6 (Homo sapiens, UniProt A6NCS4 118-204, R150C)
# T1 sequence: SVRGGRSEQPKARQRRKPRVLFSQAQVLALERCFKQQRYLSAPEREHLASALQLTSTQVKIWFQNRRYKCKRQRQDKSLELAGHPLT
# [4] = target: CRX (Homo sapiens, UniProt O43186 26-111, E42D)
# CRX (Homo sapiens, UniProt O43186 26-111, E42D), sequence (O43186 26-111 E42D): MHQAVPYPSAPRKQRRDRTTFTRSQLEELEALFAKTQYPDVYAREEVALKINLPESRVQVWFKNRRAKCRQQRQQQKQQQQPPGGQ
# [5] = target: HOXC9 (Homo sapiens, UniProt P31274 178-260)
# HOXC9 (Homo sapiens, UniProt P31274 178-260), sequence (P31274 178-260): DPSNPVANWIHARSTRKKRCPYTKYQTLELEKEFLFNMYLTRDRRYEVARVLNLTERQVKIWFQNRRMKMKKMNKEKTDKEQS
# [6] = target: PITX2 (Homo sapiens, UniProt Q99697 72-157)
# [7] = target: HOXC9 (Homo sapiens, UniProt P31274 178-260, R193K)
# HOXC9 (Homo sapiens, UniProt P31274 178-260, R193K), sequence (P31274 178-260 R193K): as the sequence (P31274 178-260) above, with R16K counted along it
# [8] = target: HOXC9 (Homo sapiens, UniProt P31274 178-260, R222W)
# HOXC9 (Homo sapiens, UniProt P31274 178-260, R222W), sequence (P31274 178-260 R222W): as the sequence (P31274 178-260) above, with R45W counted along it
# [9] = target: CRX (Homo sapiens, UniProt O43186 26-111, R41L)
# CRX (Homo sapiens, UniProt O43186 26-111, R41L), sequence (O43186 26-111 R41L): as the sequence (O43186 26-111 E42D) above, with R16L, D17E counted along it
# [10] = target: T2, VENTX (Homo sapiens, UniProt O95231 78-163, R121Q)
# T2 sequence: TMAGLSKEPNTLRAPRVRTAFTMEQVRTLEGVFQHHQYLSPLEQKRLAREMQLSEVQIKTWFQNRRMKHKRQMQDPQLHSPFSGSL
# [11] = target: T3, VENTX (Homo sapiens, UniProt O95231 78-163, Y115F)
# T3 sequence: T2 sequence with Y38F, Q44R
# [12] = target: T4, VENTX (Homo sapiens, UniProt O95231 78-163)
# T4 sequence: T2 sequence with Q44R
# [13] = target: HOXB9 (Homo sapiens, UniProt P17482 171-250)
# HOXB9 (Homo sapiens, UniProt P17482 171-250), sequence (P17482 171-250): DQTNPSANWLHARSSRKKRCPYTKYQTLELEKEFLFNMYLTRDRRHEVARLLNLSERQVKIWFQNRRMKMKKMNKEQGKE
# [14] = target: HOXB9 (Homo sapiens, UniProt P17482 171-250, R186Q)
# HOXB9 (Homo sapiens, UniProt P17482 171-250, R186Q), sequence (P17482 171-250 R186Q): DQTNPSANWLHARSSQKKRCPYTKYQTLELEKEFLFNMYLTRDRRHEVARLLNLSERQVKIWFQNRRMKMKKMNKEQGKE
# [15] = target: HOXB9 (Homo sapiens, UniProt P17482 171-250, T197M)
# HOXB9 (Homo sapiens, UniProt P17482 171-250, T197M), sequence (P17482 171-250 T197M): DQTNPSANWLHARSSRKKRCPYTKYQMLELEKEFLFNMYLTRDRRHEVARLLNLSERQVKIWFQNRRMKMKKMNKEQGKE
# [16] = target: T5, SIX6 (Homo sapiens, UniProt O95475 114-200, L167I)
# T5 sequence: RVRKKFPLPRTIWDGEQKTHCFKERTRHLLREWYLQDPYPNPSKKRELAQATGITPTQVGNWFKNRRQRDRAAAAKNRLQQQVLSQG
# [17] = target: HOXA4 (Homo sapiens, UniProt Q00056 201-287, W262R)
# HOXA4 (Homo sapiens, UniProt Q00056 201-287, W262R), sequence (Q00056 201-287 W262R): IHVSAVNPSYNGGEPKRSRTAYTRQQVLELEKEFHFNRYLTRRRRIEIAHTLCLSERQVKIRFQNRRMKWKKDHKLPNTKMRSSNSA
# [18] = target: T6, SIX6 (Homo sapiens, UniProt O95475 114-200, L143V)
# T6 sequence: T5 sequence with L30V, I54L
# [19] = target: T7, SIX6 (Homo sapiens, UniProt O95475 114-200, H141N)
# T7 sequence: T5 sequence with H28N, I54L
# [20] = target: T8, SIX6 (Homo sapiens, UniProt O95475 114-200, T165P)
# T8 sequence: T5 sequence with T52P, I54L
# [21] = target: T9, SIX6 (Homo sapiens, UniProt O95475 114-200, L167M)
# T9 sequence: T5 sequence with I54M
# [22] = target: T10, SIX6 (Homo sapiens, UniProt O95475 114-200, L143M)
# T10 sequence: T5 sequence with L30M, I54L
# [23] = target: T11, SIX6 (Homo sapiens, UniProt O95475 114-200, L143I)
# T11 sequence: T5 sequence with L30I, I54L
# [24] = target: T12, SIX6 (Homo sapiens, UniProt O95475 114-200, T165G)
# T12 sequence: T5 sequence with T52G, I54L
# [25] = target: HOXA4 (Homo sapiens, UniProt Q00056 201-287, R217L)
# HOXA4 (Homo sapiens, UniProt Q00056 201-287, R217L), sequence (Q00056 201-287 R217L): as the sequence (Q00056 201-287 W262R) above, with R17L, R62W counted along it
# [26] = target: T13, SIX6 (Homo sapiens, UniProt O95475 114-200, T139Q)
# T13 sequence: T5 sequence with T26Q, I54L
# [27] = target: T14, SIX6 (Homo sapiens, UniProt O95475 114-200, T165A)
# T14 sequence: T5 sequence with T52A, I54L
# [28] = target: HOXA4 (Homo sapiens, UniProt Q00056 201-287)
# HOXA4 (Homo sapiens, UniProt Q00056 201-287), sequence (Q00056 201-287): as the sequence (Q00056 201-287 W262R) above, with R62W counted along it
# [29] = target: T15, SIX6 (Homo sapiens, UniProt O95475 114-200, L167V)
# T15 sequence: T5 sequence with I54V
# [30] = target: T16, SIX6 (Homo sapiens, UniProt O95475 114-200)
# T16 sequence: T5 sequence with I54L
# [31] = target: T17, SIX6 (Homo sapiens, UniProt O95475 114-200, T165I)
# T17 sequence: T5 sequence with T52I, I54L
# [32] = target: HOXA4 (Homo sapiens, UniProt Q00056 201-287, W262F)
# HOXA4 (Homo sapiens, UniProt Q00056 201-287, W262F), sequence (Q00056 201-287 W262F): as the sequence (Q00056 201-287 W262R) above, with R62F counted along it
# CRX (Homo sapiens, UniProt O43186 26-111), sequence (O43186 26-111): as the sequence (O43186 26-111 E42D) above, with D17E counted along it
# HOXC9 (Homo sapiens, UniProt P31274 178-260, K195R), sequence (P31274 178-260 K195R): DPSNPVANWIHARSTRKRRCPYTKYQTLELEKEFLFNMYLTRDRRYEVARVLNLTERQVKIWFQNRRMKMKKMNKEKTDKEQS
sequence,measurement,setting,value
GGGGACCC,binding signal,[1],"8.16 upbm affinity estimate (log intensity, higher = more binding, comparable within an allelic series)"
same,binding signal,[2],"9.36 upbm affinity estimate (log intensity, higher = more binding, comparable within an allelic series)"
same,binding signal,[3],"9.43 upbm affinity estimate (log intensity, higher = more binding, comparable within an allelic series)"
same,binding signal,[4],"8.31 upbm affinity estimate (log intensity, higher = more binding, comparable within an allelic series)"
same,binding signal,[5],"9.5 upbm affinity estimate (log intensity, higher = more binding, comparable within an allelic series)"
same,binding signal,[6],"7.78 upbm affinity estimate (log intensity, higher = more binding, comparable within an allelic series)"
same,binding signal,[7],"9.41 upbm affinity estimate (log intensity, higher = more binding, comparable within an allelic series)"
same,binding signal,[8],"9.52 upbm affinity estimate (log intensity, higher = more binding, comparable within an allelic series)"
same,binding signal,[9],"8.26 upbm affinity estimate (log intensity, higher = more binding, comparable within an allelic series)"
ATAATCTG,binding signal,[1],"13 upbm affinity estimate (log intensity, higher = more binding, comparable within an allelic series)"
same,binding signal,[10],"9.97 upbm affinity estimate (log intensity, higher = more binding, comparable within an allelic series)"
same,binding signal,[11],"10.1 upbm affinity estimate (log intensity, higher = more binding, comparable within an allelic series)"
same,binding signal,[4],"13 upbm affinity estimate (log intensity, higher = more binding, comparable within an allelic series)"
same,binding signal,[9],"13 upbm affinity estimate (log intensity, higher = more binding, comparable within an allelic series)"
GGATTACA,binding signal,[1],"13.1 upbm affinity estimate (log intensity, higher = more binding, comparable within an allelic series)"
same,binding signal,[10],"9.08 upbm affinity estimate (log intensity, higher = more binding, comparable within an allelic series)"
same,binding signal,[12],"9.3 upbm affinity estimate (log intensity, higher = more binding, comparable within an allelic series)"
same,binding signal,[11],"9.18 upbm affinity estimate (log intensity, higher = more binding, comparable within an allelic series)"
same,binding signal,[13],"9.44 upbm affinity estimate (log intensity, higher = more binding, comparable within an allelic series)"
same,binding signal,[4],"13 upbm affinity estimate (log intensity, higher = more binding, comparable within an allelic series)"
same,binding signal,[6],"12.8 upbm affinity estimate (log intensity, higher = more binding, comparable within an allelic series)"
same,binding signal,[14],"9.52 upbm affinity estimate (log intensity, higher = more binding, comparable within an allelic series)"
same,binding signal,[9],"13 upbm affinity estimate (log intensity, higher = more binding, comparable within an allelic series)"
GAGGTACC,binding signal,[1],"8.08 upbm affinity estimate (log intensity, higher = more binding, comparable within an allelic series)"
same,binding signal,[10],"8.02 upbm affinity estimate (log intensity, higher = more binding, comparable within an allelic series)"
same,binding signal,[12],"8.04 upbm affinity estimate (log intensity, higher = more binding, comparable within an allelic series)"
same,binding signal,[11],"8.14 upbm affinity estimate (log intensity, higher = more binding, comparable within an allelic series)"
same,binding signal,[4],"8.18 upbm affinity estimate (log intensity, higher = more binding, comparable within an allelic series)"
same,binding signal,[9],"8.17 upbm affinity estimate (log intensity, higher = more binding, comparable within an allelic series)"
ATTATCTC,binding signal,[1],"11.7 upbm affinity estimate (log intensity, higher = more binding, comparable within an allelic series)"
same,binding signal,[2],"11.4 upbm affinity estimate (log intensity, higher = more binding, comparable within an allelic series)"
same,binding signal,[4],"11.5 upbm affinity estimate (log intensity, higher = more binding, comparable within an allelic series)"
same,binding signal,[5],"11.4 upbm affinity estimate (log intensity, higher = more binding, comparable within an allelic series)"
same,binding signal,[7],"11.4 upbm affinity estimate (log intensity, higher = more binding, comparable within an allelic series)"
same,binding signal,[9],"11.5 upbm affinity estimate (log intensity, higher = more binding, comparable within an allelic series)"
CACGCCCC,binding signal,[1],"8.24 upbm affinity estimate (log intensity, higher = more binding, comparable within an allelic series)"
same,binding signal,[15],"8.49 upbm affinity estimate (log intensity, higher = more binding, comparable within an allelic series)"
same,binding signal,[16],"9.05 upbm affinity estimate (log intensity, higher = more binding, comparable within an allelic series)"
same,binding signal,[17],"9.84 upbm affinity estimate (log intensity, higher = more binding, comparable within an allelic series)"
same,binding signal,[18],"8.92 upbm affinity estimate (log intensity, higher = more binding, comparable within an allelic series)"
same,binding signal,[19],"9.05 upbm affinity estimate (log intensity, higher = more binding, comparable within an allelic series)"
same,binding signal,[20],"8.95 upbm affinity estimate (log intensity, higher = more binding, comparable within an allelic series)"
same,binding signal,[21],"8.99 upbm affinity estimate (log intensity, higher = more binding, comparable within an allelic series)"
same,binding signal,[22],"9.02 upbm affinity estimate (log intensity, higher = more binding, comparable within an allelic series)"
same,binding signal,[23],"8.94 upbm affinity estimate (log intensity, higher = more binding, comparable within an allelic series)"
same,binding signal,[24],"9.18 upbm affinity estimate (log intensity, higher = more binding, comparable within an allelic series)"
same,binding signal,[25],"9.86 upbm affinity estimate (log intensity, higher = more binding, comparable within an allelic series)"
same,binding signal,[13],"8.48 upbm affinity estimate (log intensity, higher = more binding, comparable within an allelic series)"
same,binding signal,[26],"9.14 upbm affinity estimate (log intensity, higher = more binding, comparable within an allelic series)"
same,binding signal,[4],"8.24 upbm affinity estimate (log intensity, higher = more binding, comparable within an allelic series)"
same,binding signal,[27],"9.17 upbm affinity estimate (log intensity, higher = more binding, comparable within an allelic series)"
same,binding signal,[28],"9.74 upbm affinity estimate (log intensity, higher = more binding, comparable within an allelic series)"
same,binding signal,[29],"8.99 upbm affinity estimate (log intensity, higher = more binding, comparable within an allelic series)"
same,binding signal,[30],"9.08 upbm affinity estimate (log intensity, higher = more binding, comparable within an allelic series)"
same,binding signal,[31],"9.05 upbm affinity estimate (log intensity, higher = more binding, comparable within an allelic series)"
same,binding signal,[14],"8.47 upbm affinity estimate (log intensity, higher = more binding, comparable within an allelic series)"
same,binding signal,[9],"8.33 upbm affinity estimate (log intensity, higher = more binding, comparable within an allelic series)"
same,binding signal,[32],"9.99 upbm affinity estimate (log intensity, higher = more binding, comparable within an allelic series)"
